# From PubChem BioAssay (NCI)
# Compounds without any hit were thinned out: in the full panel of roughly 83,000, 20% have a hit.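 How to read the values: 0–100, growth inhibition (40 = 60% inhibited); 0, no net growth; -100 to 0, cell death (-40 = 40% of starting cells died; -100 = all dead).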 The source made the active and inactive calls. The calls were made as follows: active = growth percent below 10; inactive = the rest.
# Tested on: HL-60(TB) leukemia
# Test: NCI-60 one-dose screen, 48 h (100 = growth as untreated, 0 = no growth, -100 = all killed)
# Settings: 10 µM unless noted
row,Structure (SMILES),growth
1,CC(C)(C)c1ccc(NS(=O)(=O)c2ccc3nc(NC(=O)c4cnccn4)[nH]c3c2)cc1,-21.9% (active)
2,O=C(CCl)NC1c2ccccc2Oc2ccccc21,78.4% (inactive)
3,CC(C)c1[nH]nc2c(NCc3ccc(-c4ccccn4)cc3)nc(SCCN)nc12,-24.4% (active)
4,O=C(/C=C\c1ccco1)/C=C/c1ccco1,106% (inactive)
5,CCOC(=O)C(C(C)=O)c1nc2sc3cc(Cl)c(Cl)cc3n2c(=O)c1C#N (stereo not given),100% (inactive)
6,O=S1(=O)N(CCNc2nccc(-c3c(-c4cccc(O)c4)nc4sccn34)n2)CCN1Cc1ccccc1,91.8% (inactive)
7,O=C1/C(=C/c2ccc(F)cc2)Sc2c(Br)cccc21,103% (inactive)
8,COC(=O)c1c2c(c(C)[n+]([O-])c1C)C(=O)C(NCc1cccc(Cl)c1)=CC2=O,-56.1% (active)
9,COc1ccc(/C=C2\N=C(c3ccccc3)N(c3cc(OC)c(OC)cc3C(=O)N3N=C(C)CC3=O)C2=O)cc1,107% (inactive)
10,COc1cccc(/C=C2\COc3ccc(O)c(O)c3C2=O)c1,-20% (active)
11,CC(=O)OC1Oc2cc(C)c(C)cc2-c2oc(=O)c(-c3cc4ccccc4oc3=O)cc21 (stereo not given),93.4% (inactive)
12,CC(=O)c1cc(Nc2cc(C)nc(N)n2)cc(C(C)=O)c1,96.1% (inactive)
13,O=C(Nc1cccc(C(F)(F)F)c1)Oc1ccc(Cl)c2cccnc12,-10.6% (active)
14,O=C1C=CC(O)=CC1=P(c1ccccc1)(c1ccccc1)c1ccccc1,97.8% (inactive)
15,O=C(NCCCN1CCC(N2CCCCC2)CC1)C1=Cc2cc(Br)ccc2OC1,36.3% (inactive)
16,N#CC1C(=O)NC(c2ccccc2[N+](=O)[O-])c2sc3c(F)cccc3c21 (stereo not given),82.3% (inactive)
17,CCCc1n(Cc2ccc3ccccc3n2)cc[n+]1Cc1ccc2ccccc2c1,-53.7% (active)
18,O=c1c2ccccc2c(Br)c(Br)c2ccccc12,70.9% (inactive)
19,CNS(=O)(=O)c1n[nH]nc1-c1cc(C(C)(C)C)c(O)c(C(C)(C)C)c1,95% (inactive)
20,CSc1ccc2c(c1)c(CCN)c(C)n2Cc1ccc(Cl)c(Cl)c1,-69.9% (active)

row,Structure (SMILES),growth
1,COC(=O)Nc1ccc(NC(=O)OC)cc1,95.9% (inactive)
2,C=C1C(=O)O[C@H]2[C@H]1CC/C(COC(=O)C(=O)c1c[nH]c3ccc(Cl)cc13)=C\CC[C@@]1(C)O[C@@H]21,-44.6% (active)
3,COc1cc(/C=C2\CCCC3=C2N=C2SC(C)=CN2C3c2cc(OC)c(OC)c(OC)c2)cc(OC)c1OC (stereo not given),-11.9% (active)
4,C=C(NC(=O)[C@H](C(C)C)N(C)c1cccc2[nH]ccc12)C(=O)OC,109% (inactive)
5,CCCCCCCC/C=C/CCCCCCCC1=NC(C)(C)CN1C(C)C,-65.6% (active)
6,CC(=O)Oc1csc(N(C(C)=O)c2cc(C(=O)O)cc(C(=O)O)c2)n1,113% (inactive)
7,COc1ccc(Cl)cc1NC(=O)C(Br)C(Br)C(=O)O (stereo not given),1.26% (active)
8,CNC(=S)N/N=C/CSC/C=N/NC(=S)NC,85% (inactive)
9,Cc1ccc(C2=NN3C(C2)c2cc(Br)ccc2OC32CCN(Cc3ccccc3)CC2)o1 (stereo not given),90.4% (inactive)
10,N#Cc1ccc(C(F)(F)F)nc1N1CCC(C(=O)Nc2ccc(Cl)cc2)CC1,70% (inactive)
11,COc1cnc2c(c1)C(=O)c1c-2n(CCCN2CCN(CCO)CC2)c(=O)c2cc([N+](=O)[O-])ccc12,12.7% (inactive)
12,C=C1CC2(OC1=O)C(=O)N(CCCN1C(=O)C3(CC(=C)C(=O)O3)c3ccccc31)c1ccccc12 (stereo not given),-26.5% (active)
13,CCOC(=O)c1c(C)nc2c(c1N)/C(=C/c1ccc(OC)cc1)C(=O)N2Cc1ccccc1,45.8% (inactive)
14,COC(=O)c1nc(N)nc(C(=O)OC)c1C(=O)c1ccc(F)cc1,115% (inactive)
15,COc1cccc2c1C(=O)c1c(O)c3c(c(O)c1C2=O)C[C@@](O)(C(C)=O)C[C@@H]3OC1CC(N)C(O)C(C)O1 (stereo not given in full),-63.3% (active)
16,COc1ccc(/C=C/C(=O)c2cc3c(N)c(C(=O)Nc4cccc5ccccc45)sc3nc2C)cc1,81.9% (inactive)
17,COc1ccc(Nc2ncccc2NC(=O)c2cn(Cc3cccc(Oc4ccccc4)c3)nn2)cc1,95.9% (inactive)
18,CC(=O)NCC(=O)Nc1ccc(-c2nnc3ccccn23)nc1.CC(=O)NCC(=O)Nc1ccc(-c2nnc3ccccn23)nc1.[Pt+2],109% (inactive)
19,CCN1CCN(c2cc(C)nc(N(CCNc3ccnc4cc(Cl)ccc34)Cc3ccc4c(c3)OCO4)n2)CC1,-61.8% (active)
20,CCCCN(CCCC)c1cc(C(=O)CCCCCN)c2ccccc2n1,-67.9% (active)
